# Columns and labels:
# Assay in all cases: DAPPL (digital affinity profiling via proximity ligation, sequencing); 10 mM Tris-HCl pH 7.5, 50 mM NaCl, 1 mM DTT, 4% glycerol, room temperature, 30 min; GST-TFs on glutathione beads, 16-mer random dsDNA library, 0.1% formaldehyde crosslink after washing; high values mean tight binding
# ETV5 = ETV5 (Homo sapiens, UniProt P41161 1-510); conditions: protein: recombinant; tags: N-terminal GST; dsDNA, one strand shown
# How it was run: (§1)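 Yeast served to express human transcription factors as GST fusions, which were then captured on glutathione beads and labelled with DNA barcodes. Pooled with a tag-only sample, they were incubated with 200 nmole of a 16-mer random double-stranded DNA library for 30 min at room temperature in Tris/NaCl/DTT/glycerol buffer, washed, crosslinked with 0.1% formaldehyde, ligated by proximity, amplified by PCR and sequenced. Dividing each hexamer's read frequency for a factor by its frequency for the tag-only sample gives the binding signal.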
# HSF1 = HSF1 (Homo sapiens, UniProt Q00613 1-529); conditions: protein: recombinant; tags: N-terminal GST; chain copies: 3; dsDNA, one strand shown
# HSF1, sequence (Q00613 whole entry): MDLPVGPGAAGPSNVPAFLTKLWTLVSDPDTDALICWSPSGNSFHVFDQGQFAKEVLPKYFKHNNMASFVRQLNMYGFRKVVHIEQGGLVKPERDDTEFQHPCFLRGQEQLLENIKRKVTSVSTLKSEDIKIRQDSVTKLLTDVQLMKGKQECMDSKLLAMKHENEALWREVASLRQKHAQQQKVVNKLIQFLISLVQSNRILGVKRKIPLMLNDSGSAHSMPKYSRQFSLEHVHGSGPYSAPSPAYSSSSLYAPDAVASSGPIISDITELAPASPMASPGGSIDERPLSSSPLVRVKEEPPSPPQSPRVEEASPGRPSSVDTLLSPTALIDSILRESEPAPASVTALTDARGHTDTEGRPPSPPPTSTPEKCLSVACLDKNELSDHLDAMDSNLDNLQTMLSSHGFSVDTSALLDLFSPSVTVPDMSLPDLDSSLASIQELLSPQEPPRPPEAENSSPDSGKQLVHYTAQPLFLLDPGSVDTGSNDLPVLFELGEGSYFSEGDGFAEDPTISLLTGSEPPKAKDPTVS
# How it was run: as §1
# SPIC = molecular target: T1, SPIC (Homo sapiens, UniProt Q8N5J4 1-248); conditions: protein: recombinant; tags: N-terminal GST; dsDNA, one strand shown
# T1 sequence: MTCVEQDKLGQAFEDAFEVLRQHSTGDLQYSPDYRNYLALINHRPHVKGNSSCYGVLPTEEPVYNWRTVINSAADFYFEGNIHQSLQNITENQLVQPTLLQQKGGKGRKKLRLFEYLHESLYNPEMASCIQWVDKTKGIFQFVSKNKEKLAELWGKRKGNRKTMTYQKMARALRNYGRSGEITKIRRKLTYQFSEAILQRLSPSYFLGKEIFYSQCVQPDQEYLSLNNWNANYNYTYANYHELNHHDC
# How it was run: as §1
# ELF4 = ELF4 (Homo sapiens, UniProt Q99607 1-663); conditions: protein: recombinant; tags: N-terminal GST; dsDNA, one strand shown
# ELF4, sequence (Q99607 whole entry): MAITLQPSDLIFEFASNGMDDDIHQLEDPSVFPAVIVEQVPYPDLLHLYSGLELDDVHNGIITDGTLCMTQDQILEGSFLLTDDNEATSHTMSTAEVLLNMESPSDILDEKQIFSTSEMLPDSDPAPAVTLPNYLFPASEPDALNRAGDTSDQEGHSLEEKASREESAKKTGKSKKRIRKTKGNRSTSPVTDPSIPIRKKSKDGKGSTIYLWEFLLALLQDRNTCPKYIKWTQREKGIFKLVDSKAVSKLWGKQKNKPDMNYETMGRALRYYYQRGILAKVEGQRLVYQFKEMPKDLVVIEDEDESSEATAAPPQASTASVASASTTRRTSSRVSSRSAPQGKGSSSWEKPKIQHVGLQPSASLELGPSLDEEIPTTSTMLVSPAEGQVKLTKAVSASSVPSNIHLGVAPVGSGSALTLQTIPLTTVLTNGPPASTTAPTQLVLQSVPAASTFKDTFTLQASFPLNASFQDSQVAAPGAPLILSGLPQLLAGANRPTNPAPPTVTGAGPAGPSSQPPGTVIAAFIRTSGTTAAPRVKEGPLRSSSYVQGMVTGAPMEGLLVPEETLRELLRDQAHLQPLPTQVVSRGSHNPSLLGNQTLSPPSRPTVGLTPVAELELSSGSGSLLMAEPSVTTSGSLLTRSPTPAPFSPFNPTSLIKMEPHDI
# How it was run: as §1
# ELK4 = molecular target: T2, ELK4 (Homo sapiens, UniProt P28324-2 1-405); conditions: protein: recombinant; tags: N-terminal GST; dsDNA, one strand shown
# T2 sequence: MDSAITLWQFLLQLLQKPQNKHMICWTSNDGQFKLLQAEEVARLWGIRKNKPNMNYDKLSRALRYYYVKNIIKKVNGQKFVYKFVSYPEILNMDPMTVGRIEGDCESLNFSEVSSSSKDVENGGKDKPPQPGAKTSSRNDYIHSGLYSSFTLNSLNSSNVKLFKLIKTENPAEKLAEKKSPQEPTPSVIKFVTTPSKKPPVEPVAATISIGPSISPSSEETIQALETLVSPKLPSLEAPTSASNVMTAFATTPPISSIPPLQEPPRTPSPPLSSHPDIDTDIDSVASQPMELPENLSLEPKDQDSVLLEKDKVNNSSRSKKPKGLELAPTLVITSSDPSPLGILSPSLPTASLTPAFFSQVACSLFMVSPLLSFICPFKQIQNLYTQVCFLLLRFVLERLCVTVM
# How it was run: as §1
# ETV2 = molecular target: T3, ETV2 (Homo sapiens, UniProt O00321 1-342); conditions: protein: recombinant; tags: N-terminal GST; dsDNA, one strand shown
# T3 sequence: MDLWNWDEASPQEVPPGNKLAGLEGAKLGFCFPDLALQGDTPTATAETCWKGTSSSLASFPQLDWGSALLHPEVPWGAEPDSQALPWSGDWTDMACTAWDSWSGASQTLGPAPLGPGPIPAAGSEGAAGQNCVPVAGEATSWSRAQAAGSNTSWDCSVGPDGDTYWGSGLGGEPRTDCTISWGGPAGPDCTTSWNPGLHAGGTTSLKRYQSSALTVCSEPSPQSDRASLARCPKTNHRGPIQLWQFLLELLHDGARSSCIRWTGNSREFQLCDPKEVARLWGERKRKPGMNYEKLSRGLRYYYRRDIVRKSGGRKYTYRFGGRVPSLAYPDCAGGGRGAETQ
# How it was run: as §1
# ELF3 = molecular target: T4, ELF3 (Homo sapiens, UniProt P78545 1-371); conditions: protein: recombinant; tags: N-terminal GST; dsDNA, one strand shown
# T4 sequence: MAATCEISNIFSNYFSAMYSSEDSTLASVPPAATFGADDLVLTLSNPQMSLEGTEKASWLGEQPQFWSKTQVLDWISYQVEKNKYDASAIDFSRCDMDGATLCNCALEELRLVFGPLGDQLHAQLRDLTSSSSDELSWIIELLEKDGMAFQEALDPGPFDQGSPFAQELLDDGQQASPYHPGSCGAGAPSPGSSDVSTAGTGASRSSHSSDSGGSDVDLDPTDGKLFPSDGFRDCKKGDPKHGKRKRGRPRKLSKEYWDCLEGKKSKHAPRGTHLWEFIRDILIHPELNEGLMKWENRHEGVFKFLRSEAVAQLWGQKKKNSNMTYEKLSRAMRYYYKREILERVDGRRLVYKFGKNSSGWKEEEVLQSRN
# How it was run: as §1
# CRX = CRX (Homo sapiens, UniProt O43186 1-299); conditions: protein: recombinant; tags: N-terminal GST; dsDNA, one strand shown
# CRX, sequence (O43186 whole entry): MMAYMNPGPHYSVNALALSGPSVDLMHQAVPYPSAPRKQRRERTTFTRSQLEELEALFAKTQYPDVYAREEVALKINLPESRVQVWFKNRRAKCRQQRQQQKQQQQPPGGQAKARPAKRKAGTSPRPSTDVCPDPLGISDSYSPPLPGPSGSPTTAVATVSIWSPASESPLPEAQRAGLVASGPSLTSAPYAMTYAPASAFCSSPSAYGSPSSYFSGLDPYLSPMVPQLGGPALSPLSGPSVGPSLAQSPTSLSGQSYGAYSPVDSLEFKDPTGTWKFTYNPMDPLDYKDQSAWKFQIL
# How it was run: as §1
# ETV1 = ETV1 (Homo sapiens, UniProt P50549 1-477); conditions: protein: recombinant; tags: N-terminal GST; dsDNA, one strand shown
# ETV1, sequence (P50549 whole entry): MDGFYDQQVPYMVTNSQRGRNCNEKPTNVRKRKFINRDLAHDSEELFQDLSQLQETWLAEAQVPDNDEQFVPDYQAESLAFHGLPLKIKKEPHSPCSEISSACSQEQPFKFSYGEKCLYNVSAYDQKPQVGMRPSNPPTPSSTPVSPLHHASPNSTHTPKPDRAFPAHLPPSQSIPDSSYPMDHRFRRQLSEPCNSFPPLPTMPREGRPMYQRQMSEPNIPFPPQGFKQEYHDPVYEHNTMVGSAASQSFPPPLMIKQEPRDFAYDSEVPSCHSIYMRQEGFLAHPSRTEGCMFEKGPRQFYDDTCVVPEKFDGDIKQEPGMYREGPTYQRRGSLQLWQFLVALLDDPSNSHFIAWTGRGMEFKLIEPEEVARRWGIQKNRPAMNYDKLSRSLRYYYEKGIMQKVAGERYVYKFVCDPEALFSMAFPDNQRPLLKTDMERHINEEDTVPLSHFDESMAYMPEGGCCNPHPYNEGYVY
# How it was run: as §1
# ERF = molecular target: T5, ERF (Homo sapiens, UniProt P50548 1-548); conditions: protein: recombinant; tags: N-terminal GST; dsDNA, one strand shown
# T5 sequence: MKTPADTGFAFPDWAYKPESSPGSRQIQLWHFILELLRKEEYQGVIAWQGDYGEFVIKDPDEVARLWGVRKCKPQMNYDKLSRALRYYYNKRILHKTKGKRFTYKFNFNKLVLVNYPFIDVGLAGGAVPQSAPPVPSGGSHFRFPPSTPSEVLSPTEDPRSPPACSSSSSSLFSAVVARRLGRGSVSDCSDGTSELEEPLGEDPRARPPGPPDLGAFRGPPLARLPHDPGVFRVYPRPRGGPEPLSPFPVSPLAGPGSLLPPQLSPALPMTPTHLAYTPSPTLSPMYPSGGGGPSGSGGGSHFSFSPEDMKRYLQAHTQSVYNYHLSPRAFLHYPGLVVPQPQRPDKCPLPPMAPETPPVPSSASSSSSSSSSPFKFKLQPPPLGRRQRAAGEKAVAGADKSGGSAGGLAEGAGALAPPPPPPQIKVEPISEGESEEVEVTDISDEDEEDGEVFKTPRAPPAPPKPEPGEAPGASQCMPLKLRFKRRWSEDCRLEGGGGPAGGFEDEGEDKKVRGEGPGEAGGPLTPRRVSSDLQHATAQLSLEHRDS
# How it was run: as §1
# ETV3L = molecular target: T6, ETV3L (Homo sapiens, UniProt Q6ZN32 1-361); conditions: protein: recombinant; tags: N-terminal GST; dsDNA, one strand shown
# T6 sequence: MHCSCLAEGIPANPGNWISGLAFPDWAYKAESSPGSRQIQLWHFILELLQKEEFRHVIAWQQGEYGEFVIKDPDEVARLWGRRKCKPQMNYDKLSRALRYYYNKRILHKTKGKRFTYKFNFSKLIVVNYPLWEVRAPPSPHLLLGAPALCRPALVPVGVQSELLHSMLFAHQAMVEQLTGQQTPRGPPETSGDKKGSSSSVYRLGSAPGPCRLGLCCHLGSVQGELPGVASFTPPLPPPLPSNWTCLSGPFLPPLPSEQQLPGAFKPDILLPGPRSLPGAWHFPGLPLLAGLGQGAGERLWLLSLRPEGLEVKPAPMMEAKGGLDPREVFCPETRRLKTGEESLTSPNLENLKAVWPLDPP
# How it was run: as §1
# ETS2 = molecular target: T7, ETS2 (Homo sapiens, UniProt P15036 1-469); conditions: protein: recombinant; tags: N-terminal GST; dsDNA, one strand shown
# T7 sequence: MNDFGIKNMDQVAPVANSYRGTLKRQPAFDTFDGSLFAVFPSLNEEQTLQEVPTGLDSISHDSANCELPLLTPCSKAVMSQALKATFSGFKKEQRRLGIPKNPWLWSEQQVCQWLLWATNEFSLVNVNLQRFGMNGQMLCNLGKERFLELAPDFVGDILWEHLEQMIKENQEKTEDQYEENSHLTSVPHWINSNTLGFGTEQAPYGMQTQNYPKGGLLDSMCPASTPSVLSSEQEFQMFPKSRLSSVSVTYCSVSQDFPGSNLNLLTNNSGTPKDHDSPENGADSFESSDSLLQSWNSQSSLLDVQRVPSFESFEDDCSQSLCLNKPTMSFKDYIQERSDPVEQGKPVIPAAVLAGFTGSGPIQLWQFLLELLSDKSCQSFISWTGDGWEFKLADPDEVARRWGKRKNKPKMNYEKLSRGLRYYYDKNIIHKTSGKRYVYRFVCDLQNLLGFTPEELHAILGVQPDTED
# How it was run: as §1
# SPDEF = molecular target: T8, SPDEF (Homo sapiens, UniProt O95238 1-335); conditions: protein: recombinant; tags: N-terminal GST; dsDNA, one strand shown
# T8 sequence: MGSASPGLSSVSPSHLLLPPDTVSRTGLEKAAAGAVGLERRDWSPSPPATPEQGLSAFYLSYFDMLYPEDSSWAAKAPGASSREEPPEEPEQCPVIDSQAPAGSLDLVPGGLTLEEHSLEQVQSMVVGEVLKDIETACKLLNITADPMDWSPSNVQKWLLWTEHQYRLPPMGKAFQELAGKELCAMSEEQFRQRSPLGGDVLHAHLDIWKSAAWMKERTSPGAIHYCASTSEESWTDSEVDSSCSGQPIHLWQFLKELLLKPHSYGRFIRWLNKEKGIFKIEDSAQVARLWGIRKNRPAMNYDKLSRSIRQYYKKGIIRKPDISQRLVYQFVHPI
# How it was run: as §1
# ETV7 = molecular target: T9, ETV7 (Homo sapiens, UniProt Q9Y603 1-341); conditions: protein: recombinant; tags: N-terminal GST; dsDNA, one strand shown
# T9 sequence: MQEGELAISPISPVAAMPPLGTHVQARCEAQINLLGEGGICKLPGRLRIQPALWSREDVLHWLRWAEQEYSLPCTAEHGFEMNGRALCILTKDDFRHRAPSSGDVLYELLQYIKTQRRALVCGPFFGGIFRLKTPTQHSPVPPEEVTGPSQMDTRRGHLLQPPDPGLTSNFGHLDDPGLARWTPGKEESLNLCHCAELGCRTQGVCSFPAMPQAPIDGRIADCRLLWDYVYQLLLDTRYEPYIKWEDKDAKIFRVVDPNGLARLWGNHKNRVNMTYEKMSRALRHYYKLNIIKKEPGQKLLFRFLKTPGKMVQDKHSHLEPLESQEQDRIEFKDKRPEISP
# How it was run: as §1
# ELF5 = molecular target: T10, ELF5 (Homo sapiens, UniProt Q9UKW6-2 1-255); conditions: protein: recombinant; tags: N-terminal GST; dsDNA, one strand shown
# T10 sequence: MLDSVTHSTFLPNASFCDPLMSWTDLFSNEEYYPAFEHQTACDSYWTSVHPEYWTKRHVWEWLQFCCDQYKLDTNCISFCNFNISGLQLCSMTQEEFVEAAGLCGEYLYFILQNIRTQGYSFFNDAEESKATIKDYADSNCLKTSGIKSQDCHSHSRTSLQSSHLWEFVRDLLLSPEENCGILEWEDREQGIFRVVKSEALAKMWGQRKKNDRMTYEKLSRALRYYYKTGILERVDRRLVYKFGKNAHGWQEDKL
# How it was run: as §1
# ETV3 = molecular target: T11, ETV3 (Homo sapiens, UniProt P41162-2 1-143); conditions: protein: recombinant; tags: N-terminal GST; dsDNA, one strand shown
# T11 sequence: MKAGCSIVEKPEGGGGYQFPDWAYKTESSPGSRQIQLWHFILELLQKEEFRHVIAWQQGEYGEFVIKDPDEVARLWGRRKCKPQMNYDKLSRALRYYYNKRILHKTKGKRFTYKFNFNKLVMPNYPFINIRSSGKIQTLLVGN
# How it was run: as §1
# ETV6 = ETV6 (Homo sapiens, UniProt P41212 1-452); conditions: protein: recombinant; tags: N-terminal GST; dsDNA, one strand shown
# ETV6, sequence (P41212 whole entry): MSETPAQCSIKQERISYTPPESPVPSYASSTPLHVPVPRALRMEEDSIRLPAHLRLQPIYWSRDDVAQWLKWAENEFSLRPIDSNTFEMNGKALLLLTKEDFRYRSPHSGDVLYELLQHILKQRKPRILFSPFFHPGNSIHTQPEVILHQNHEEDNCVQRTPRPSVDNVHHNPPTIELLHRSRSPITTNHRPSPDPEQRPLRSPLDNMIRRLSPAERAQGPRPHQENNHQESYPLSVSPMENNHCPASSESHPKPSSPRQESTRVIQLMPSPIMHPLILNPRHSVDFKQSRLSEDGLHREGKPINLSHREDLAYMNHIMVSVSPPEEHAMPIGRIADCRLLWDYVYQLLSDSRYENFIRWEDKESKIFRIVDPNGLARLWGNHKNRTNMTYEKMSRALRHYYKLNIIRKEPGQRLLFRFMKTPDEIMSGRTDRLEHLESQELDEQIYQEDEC
# How it was run: as §1
# ETV5, sequence (P41161 whole entry, the tested form may be a part): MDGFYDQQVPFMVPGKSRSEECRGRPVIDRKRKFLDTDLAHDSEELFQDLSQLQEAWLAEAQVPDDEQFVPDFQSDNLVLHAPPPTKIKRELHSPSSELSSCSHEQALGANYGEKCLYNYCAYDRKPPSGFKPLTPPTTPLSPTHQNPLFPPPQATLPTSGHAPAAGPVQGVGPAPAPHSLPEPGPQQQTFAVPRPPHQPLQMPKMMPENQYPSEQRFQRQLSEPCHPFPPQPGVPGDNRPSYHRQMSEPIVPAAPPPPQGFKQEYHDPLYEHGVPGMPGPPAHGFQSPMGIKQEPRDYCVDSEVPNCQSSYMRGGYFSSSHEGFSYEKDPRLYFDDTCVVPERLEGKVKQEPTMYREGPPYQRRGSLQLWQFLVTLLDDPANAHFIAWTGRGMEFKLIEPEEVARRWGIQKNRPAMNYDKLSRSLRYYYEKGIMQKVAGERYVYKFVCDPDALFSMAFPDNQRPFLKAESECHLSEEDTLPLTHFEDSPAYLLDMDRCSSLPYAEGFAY
sequence,measurement,setting,value
AAGAAG,binding signal,ETV5,"1.08 fold enrichment (6-mer frequency, TF over GST control)"
same,binding signal,HSF1,"1.44 fold enrichment (6-mer frequency, TF over GST control)"
same,binding signal,SPIC,"1.23 fold enrichment (6-mer frequency, TF over GST control)"
same,binding signal,ELF4,"1.06 fold enrichment (6-mer frequency, TF over GST control)"
same,binding signal,ELK4,"1.18 fold enrichment (6-mer frequency, TF over GST control)"
same,binding signal,ETV2,"1.19 fold enrichment (6-mer frequency, TF over GST control)"
same,binding signal,ELF3,"1.26 fold enrichment (6-mer frequency, TF over GST control)"
same,binding signal,CRX,"1.21 fold enrichment (6-mer frequency, TF over GST control)"
same,binding signal,ETV1,"1.1 fold enrichment (6-mer frequency, TF over GST control)"
same,binding signal,ERF,"1.01 fold enrichment (6-mer frequency, TF over GST control)"
same,binding signal,ETV3L,"1.04 fold enrichment (6-mer frequency, TF over GST control)"
same,binding signal,ETS2,"1.04 fold enrichment (6-mer frequency, TF over GST control)"
same,binding signal,SPDEF,"1.01 fold enrichment (6-mer frequency, TF over GST control)"
same,binding signal,ETV7,"1.16 fold enrichment (6-mer frequency, TF over GST control)"
same,binding signal,ELF5,"1.12 fold enrichment (6-mer frequency, TF over GST control)"
same,binding signal,ETV3,"1.05 fold enrichment (6-mer frequency, TF over GST control)"
same,binding signal,ETV6,"1.16 fold enrichment (6-mer frequency, TF over GST control)"

# From article PMC7862700, “An all-to-all approach to the identification of sequence-specific readers for epigenetic DNA modifications on cytosine”
